Screens: PubChem BioAssay, The Scripps Research Institute Molecular Screening Center
TEAD-YAP inh – TEAD-YAP interaction inhibition; HEK-TIYL cells, TEAD-Gal4/YAP UAS-luciferase luminescence; inhibition, % at 9.12 µM; 640,000 tested, 1.4% active; AID 1259422; in the data active means inhibition above about 32%;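 further: 0% = median of test compound wells and 100% = reference inhibitor wells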
MITF primary – inhibitors of human MITF; O75030; AlphaScreen MITF homodimerization, bead proximity signal; inhibition, % at 2.6 µM; 650,000 tested, 0.91% active; AID 1259374; in the data active means inhibition above about 50%;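 further: 0% = vehicle wells with protein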
FBW7 activator – human FBW7 E3 ligase activation, primary screen; AlphaScreen FBW7–phospho-cyclin E peptide binding, activator screen; normalized activity (activation), % at 26.1 µM; AID 1259310; 650,000 tested, 0.13% active; in the data active means normalized activity above about 1.9%;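 further: purified mutant Fbw7 with reduced substrate affinity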
Target sequence (Q969H0 whole entry, looked up): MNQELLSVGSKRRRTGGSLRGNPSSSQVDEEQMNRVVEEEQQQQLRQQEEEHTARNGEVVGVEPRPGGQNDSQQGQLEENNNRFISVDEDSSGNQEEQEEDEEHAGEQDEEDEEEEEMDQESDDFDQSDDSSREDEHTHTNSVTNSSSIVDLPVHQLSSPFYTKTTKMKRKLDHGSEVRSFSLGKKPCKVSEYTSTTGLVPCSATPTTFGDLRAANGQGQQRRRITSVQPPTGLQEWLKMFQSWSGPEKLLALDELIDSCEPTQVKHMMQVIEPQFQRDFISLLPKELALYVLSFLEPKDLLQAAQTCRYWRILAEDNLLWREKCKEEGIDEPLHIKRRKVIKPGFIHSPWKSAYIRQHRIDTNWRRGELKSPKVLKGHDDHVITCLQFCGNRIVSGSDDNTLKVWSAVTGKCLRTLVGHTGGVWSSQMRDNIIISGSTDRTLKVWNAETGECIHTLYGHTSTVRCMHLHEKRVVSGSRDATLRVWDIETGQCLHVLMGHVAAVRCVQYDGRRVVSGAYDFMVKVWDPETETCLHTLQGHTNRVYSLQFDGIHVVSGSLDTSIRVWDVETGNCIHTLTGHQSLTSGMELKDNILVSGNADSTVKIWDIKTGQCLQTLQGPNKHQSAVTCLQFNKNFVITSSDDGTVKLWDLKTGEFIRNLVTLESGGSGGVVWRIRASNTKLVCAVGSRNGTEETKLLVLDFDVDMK
GPR151 ag – activates the human receptor GPR151; Q8TDV0; PathHunter beta-arrestin GPR151 cells, luminescence; activation, % at 11.2 µM; 650,000 tested, 1% active; in the data active means activation above about 4.9%;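 further: 0% = median of compound wells and 100% = cells with positive control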
Numbers without * were called inactive; i = inactive; . = no result given. Only some compounds are listed: those with a hit (about 3.4% of all), similar ones and a draw of the others.

SMILES	TEAD-YAP inh	MITF primary	FBW7 activator	GPR151 ag
Cc1cc(C(=O)CSc2nc3ccccc3[nH]2)c(C)n1CC1CCCO1 (stereo not given)	40.2*	9.9	0.0	-0.1
CCOC(=O)N1CCc2c(sc(NC(=O)CCOc3ccccc3)c2C#N)C1	38.3*	-2.3	0.0	-0.6
COc1cc(NS(=O)(=O)c2ccc(-c3cc(C)no3)cc2)cc(OC)c1	60.8*	-1.4	0.1	0.7
N/C(=N\OC(=O)c1cccc(Cl)c1)c1ccccn1	49.3*	12.1	0.0	-5.7
Oc1ccc(CCNc2nc(Nc3ccc(-n4ccnc4)cc3)nc3c2ncn3-c2ccccc2)cc1	16.1	2.7	0.1	0.3
O=C(c1ccco1)N1CCN(c2ncc(-c3ccc(CO)cc3)n3ccnc23)CC1	38.8*	5.1	4.8*	0.6
CC1=C(C#N)C(NC(=O)c2ccc(F)cc2)(C(F)(F)F)C(=O)N1 (stereo not given)	-5.2	14.8	0.3	0.5
Cc1cc2[nH]c(=S)n(Cc3ccccc3Cl)c2cc1C	49.6*	-0.1	-0.1	1.8
COc1ccc(Br)cc1/C=N/NS(=O)(=O)c1ccc(Cl)cc1	-3.1	10.4	-0.1	-0.5
CC(=O)N1CCc2c(sc(NC(=O)c3ccc(C)cc3)c2C#N)C1	39.3*	-5.0	0.5	-0.4
COc1ccc(C(=O)Nn2c(SCC(=O)Nc3ccc(C)c(Cl)c3)nc3ccccc3c2=O)cc1	75.3*	7.2	0.1	0.6
COc1cccc(/C=N/Nc2ncccc2[N+](=O)[O-])c1O	97.7*	26.0	-0.9	-9.6
CCCCN(c1ccccc1)c1ncnc2c1cnn2C	-14.7	-11.5	0.1	0.5
COc1ccc(-c2nnc(NC(=O)CCc3ccccc3)o2)cc1	-5.6	0.8	-0.2	-2.5
c1cnc(Nc2nc(NC3CC3)c3ncn(-c4ccsc4)c3n2)nc1	50.1*	9.1	0.1	1.7
O=C(Nc1ccc(N2CCCCC2)cc1)c1ncn[nH]1	82.1*	50.5	-0.9	-7.2
COc1ccc(/C(O)=C2/C(=O)C(=O)N(CCCO)C2c2ccc(N(C)C)cc2)cc1 (stereo not given)	8.6	-17.9	0.3	0.4
Cc1cc(C)c(C2C(C#N)=C(N)Oc3n[nH]c(C)c32)cc1COc1ccc(F)cc1 (stereo not given)	0.3	6.1	0.0	0.3
COc1ccc(S(=O)(=O)/N=C2/C=C(Nc3ccccc3OC)C(=O)c3ccccc32)cc1	-2.9	57.2*	-0.4	-1.7
Cc1ccc(C)c(Oc2coc3cc(OCc4ccccc4Cl)ccc3c2=O)c1	-1.6	-0.2	0.7	0.2
C=CCN(c1ccccc1)S(=O)(=O)c1ccc(F)c(C(=O)Nc2ccc(C(C)C)cc2)c1	35.6*	15.7	0.2	1.1
COc1cc(CN2CCCCC2)c([N+](=O)[O-])cc1OC	6.5	-6.5	0.2	0.3
Nc1ccc2nc(-c3ccc(C(=O)O)cc3)[nH]c2c1	-8.5	i	-0.1	0.0
CCN1CCN(c2cc(F)cc(-c3ccnc(Nc4ccc(-n5nc(C)nc5C)cc4)n3)c2)CC1	67.5*	15.5	0.6	1.9
CC(C)OC(=O)c1c(-c2ccc(Br)cc2)csc1NC(=O)C1C2CCC(C2)C1C(=O)O (stereo not given)	-3.7	-4.2	-0.1	-2.2
SMILES	TEAD-YAP inh	MITF primary	FBW7 activator	GPR151 ag
Nc1cccc(-c2cnc3c(Nc4ccccc4)nccn23)c1	87.9*	18.8	1.8	-1.6
COc1cc(NC(=O)c2csc(N3CCN(Cc4ccc5c(c4)OCO5)CC3)n2)cc(OC)c1OC	41.4*	2.7	0.0	2.8
O=C1OC2(CCCCC2)OC(=O)C1=Cc1ccc([N+](=O)[O-])o1	6.4	66.4*	-1.5	-1.0
Cc1cc(/C=C2\SC(=Nc3ccccc3Cl)NC2=O)c(C)n1-c1ccccc1	48.2*	-2.0	-0.1	2.2
CCn1cnc2c(Nc3ccc(F)cc3)ncnc21	33.9*	14.1	0.6	-9.8
CCc1cc(OCCCNCCN2CCOCC2)ccc1Cl	-6.8	48.4	0.1	-1.1
CCOC(=O)CCCN(Cc1ccc(F)cc1)S(=O)(=O)c1ccc(F)c(C)c1	4.9	13.5	0.1	3.2
COc1nc(Nc2ccc(Cl)cc2)nc(NC2CCCCC2)n1	-0.1	-1.3	0.1	0.2
CCN(CC)CCn1c2ccccc2c2cnc(N)c(C#N)c21	81.1*	-3.1	-0.1	0.6
C=CCN1CCN(C(c2ccc(F)cc2)c2nnnn2C2CCCCC2)CC1 (stereo not given)	3.7	-3.6	-0.1	0.5
COc1ccc(Nc2nc(-c3c(C)nc4ccccn34)cs2)cc1	61.6*	-0.4	-0.1	0.7
Cc1ccc(C(=O)N2CCN(c3ccc([N+](=O)[O-])cc3)CC2C)cc1 (stereo not given)	39.0*	5.3	-0.1	1.0
